Test in all cases: NCI-60 one-dose screen, 48 h (100 = growth as untreated, 0 = no growth, -100 = all killed)
Holding throughout (settings): 10 µM unless noted

In experiment [1] the test system is NCI-H23 lung.
The test system of experiment [2] is NCI-H226 lung.
Experiment [3] concerns NCI-H322M lung.
For experiment [4], the system named is HOP-62 NSCLC.
The test system of experiment [5] is NCI-H460 lung.
Experiment [6] concerns HOP-92 NSCLC.
Experiment [7] deals with NCI-H522 lung.
The subject of experiment [8] is A549/ATCC NSCLC.
For experiment [9], the system named is 786-0 renal.
For experiment [10], the system named is COLO 205 colon.

Compounds without any hit were thinned out: in the full panel of roughly 83,000, 20% have a hit.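 Activity criterion: percent growth below 10, measured after cells in 96-well plates were exposed to a single compound concentration for 48 hours.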 Unmarked numbers belong to inactive results. Activity calls are given as the source filed them.

With `COc1ccc(C(O)(C(=O)O)c2ccc(OC)cc2)cc1`, the growth in experiment [1] is 89.8%; in experiment [2] it was 116%; in [3] it was 102%; in experiment [4], 91%; in experiment [5], 97.2%; in experiment [6], 95.1%. Further, the growth is 62% in experiment [7], 71.6% in experiment [8], 94.8% in [9] and 102% in [10].
In the case of `O=C(N/N=C\c1ccc(N(CCCl)CCCl)cc1)c1cccc([N+](=O)[O-])c1`, the growth in [1] was 87.7%; in experiment [2], 46.6%; in experiment [3], 121%; in [4] it was -2.12% (active); in experiment [5], 69.1%; in experiment [6] it was 92.4%. Moreover, the growth is 107% in [7], 90.4% in experiment [8], 96.7% in experiment [9] and 102% in experiment [10].
Take `CC12CCC3C(CCC4=CC(=O)CCC43CF)C1CCC2=O` (stereo not given): the growth in experiment [1] was 106%; in [2], 111%; in experiment [3], 102%; in [4], 124%; in experiment [5] it was 109%; in experiment [6] it was 114%. Moreover, the growth in [7] was 87.3%; in experiment [8], 99.3%; in experiment [9], 106%; in [10] it was 135%.
Regarding `Cc1ccc(C(=O)NCCCOc2ccc(N3C(N)=NC(N)=NC3(C)C)cc2Cl)cc1S(=O)(=O)F`, the growth was 84.4% in [1]; 91.9% in experiment [2]; 92.5% in experiment [3]; 94.7% in experiment [4]; 46.2% in [5]; 69.1% in experiment [6]. The growth in experiment [7] was 78.3%; in experiment [8] it was 77.5%; in [9], 91%; in [10] it was 87.7%.
On to `CNC(=O)Oc1cccc(C(F)(F)F)c1`, for which the growth in experiment [1] is 108%; in experiment [2], 90%; in experiment [3], 125%; in experiment [4], 107%; in [5], 114%; in [6], 106%. Moreover, the growth was 95.2% in [7], 103% in experiment [8], 105% in experiment [9] and 107% in experiment [10].
Take `COc1cccc2c1c(C(=O)C(=O)Nc1cc(C)no1)cn2Cc1ccc(F)cc1`: the growth in experiment [1] is 78.8%; in experiment [2], 75.5%; in [3], 94.7%; in experiment [4], 64.1%; in [5], 71.3%; in [6], 57.4%. Besides, the growth in [7] is 72.5%; in experiment [8], 91.9%; in [9] it was 64.1%; in experiment [10] it was 95.4%.
With `CO[C@H]1CC[C@@]2(C)C(=CC[C@@H]3[C@@H]2CC[C@]2(C)C(=O)C(=O)C[C@@H]32)C1`, the growth in experiment [1] was 99.5%; in experiment [2], 96.1%; in [3] it was 120%; in experiment [4] it was 106%; in experiment [5] it was 102%; in experiment [6] it was 83.7%. The growth in experiment [7] was 98%; in [8], 111%; in [9], 107%; in [10], 118%.
For `O=C(CC1(O)C(=O)Nc2ccc(Br)cc21)c1ccc(C(=O)NCC2CCC3(CC2)OOC2(CCCCC2)OO3)cc1` (stereo not given), the growth in [1] was 53.7%; in [2], 61.3%; in [3], 80.1%; in experiment [4], 31%; in [5], 36.4%; in experiment [6], -46.3% (active). The growth is 6.67% (active) in [7], 36.7% in experiment [8], -7.61% (active) in experiment [9] and 51.4% in experiment [10].
In the case of `O=C1NC(=O)C(=Cc2cn(CCCCCCn3c4ccccc4c(=O)c4ccccc43)c3ccccc23)C(=O)N1`, the growth in experiment [1] was 82.5%; in experiment [2] it was 67.2%; in experiment [3], 85.8%; in experiment [4], 86.7%; in experiment [5], 34.2%; in experiment [6], 96.1%. The growth was 73.3% in [7], 92.4% in [8], 96.8% in [9] and 92.3% in experiment [10].
For `N#C[S-].[Au+].c1ccc(CN2[CH-]N(Cc3ccccc3)C(c3ccccc3)=C2c2ccccc2)cc1`, the growth was 8.69% (active) in [1]; 24.4% in experiment [2]; 30.3% in experiment [3]; 16% in experiment [4]; 4.03% (active) in experiment [5]; -25% (active) in experiment [6]. Besides, the growth is -30.9% (active) in experiment [7], 12.8% in experiment [8], 7% (active) in experiment [9] and -76.9% (active) in experiment [10].
Consider `COc1ccc(/C=C\c2cc(OC)c(OC)c(OC)c2)c(NS(=O)(=O)c2ccc(F)cc2)c1O`, for which the growth was 27.4% in experiment [1]; 35.1% in experiment [2]; 53.6% in [3]; 71.3% in experiment [4]; 5.54% (active) in [5]; 43.3% in [6]. The growth in experiment [7] was -18.6% (active); in experiment [8] it was 23.9%; in [9], 18.4%; in experiment [10], 0.893% (active).
With `COc1ccc(/C=C\c2cc(OC)c(OC)c(OC)c2)c(NS(=O)(=O)c2ccc(Cl)cc2)c1O`, the growth in experiment [1] was 21.8%; in experiment [2] it was 18.4%; in experiment [3], 40.8%; in experiment [4], 49.8%; in experiment [5], 8.23% (active); in experiment [6] it was 48.3%. Besides, the growth in experiment [7] was -36% (active); in experiment [8], 16.7%; in experiment [9], 25.5%; in experiment [10], 20.9%.
Consider `CC[C@H](C)[C@H](NC(=O)[C@H]1CCCCN1C)C(=O)N(C)[C@H](C[C@@H](O)c1nc(C(=O)N[C@@H](Cc2ccccc2)C[C@H](C)C(=O)O)cs1)C(C)C`, for which the growth in experiment [1] was 94.8%; in experiment [2] it was 99%; in experiment [3] it was 105%; in experiment [4], 82.4%; in experiment [5], 95.6%; in experiment [6], 57.8%. Besides, the growth was -18% (active) in experiment [7], 87.1% in experiment [8], 90.2% in [9] and 83.6% in experiment [10].
For `O=C(c1cccc(O)c1O)c1cn(Cc2ccc(F)cc2)c2cccc(O)c12`, the growth in [1] is 47.8%; in experiment [2] it was 61.5%; in [3] it was 37.9%; in experiment [4], 31%; in experiment [5] it was 11.4%; in experiment [6], -9.9% (active). The growth in experiment [7] was -36.5% (active); in experiment [8] it was 30.5%; in experiment [9] it was 31.2%; in experiment [10], 50.3%.
For `Nc1ccc(Cl)cc1`, the growth in [1] was 99.3%; in [2] it was 92.1%; in experiment [3], 106%; in experiment [4], 90.3%; in [5] it was 109%; in [6] it was 85.5%. The growth is 89.3% in experiment [7], 78.7% in experiment [8], 97.7% in experiment [9] and 95.9% in experiment [10].
As to `O=[N+]([O-])c1cc(I)cc([N+](=O)[O-])c1`, the growth in experiment [1] is 95.9%; in [2], 115%; in [3], 111%; in experiment [4], 133%; in experiment [5], 111%; in experiment [6], 131%. In addition, the growth is 85.5% in experiment [7], 99.5% in experiment [8], 112% in experiment [9] and 111% in experiment [10].
Regarding `C[C@]12CCc3sc(-c4ccccc4O)nc3C1=CC[C@@H]1[C@@H]2CC[C@]2(C)C(=O)CC[C@@H]12`, the growth is 103% in experiment [1]; 108% in experiment [2]; 101% in [3]; 98.9% in experiment [4]; 108% in experiment [5]; 115% in [6]. Also, the growth is 99.3% in experiment [7], 103% in experiment [8], 102% in experiment [9] and 108% in experiment [10].
Take `COc1cccc2c1c(C(=O)C(=O)Nc1ccn[nH]1)cn2Cc1ccc(F)cc1`: the growth in experiment [1] was 96.4%; in experiment [2], 76.4%; in experiment [3], 97.8%; in experiment [4], 103%; in experiment [5], 77.6%; in experiment [6], 87%. Also, the growth in experiment [7] was 96.8%; in [8], 86.3%; in [9], 92.4%; in experiment [10], 103%.
For `CC[C@H](C)[C@H](NC(=O)[C@H]1CCCCN1C)C(=O)N(C)[C@H](CC(=O)c1nc(C(=O)N[C@@H](Cc2ccccc2)C[C@H](C)C(=O)O)cs1)C(C)C`, the growth was 93.2% in experiment [1]; 92.3% in experiment [2]; 107% in experiment [3]; 77% in experiment [4]; 91% in [5]; 49% in experiment [6]. In addition, the growth is -9.54% (active) in experiment [7], 94.8% in [8], 89.7% in experiment [9] and 82.8% in [10].
For `CSc1nc(Cl)cc(N2CC2)n1`, the growth was 103% in [1]; 108% in experiment [2]; 128% in experiment [3]; 103% in experiment [4]; 105% in experiment [5]; 93% in experiment [6]. Also, the growth is 126% in experiment [7], 102% in [8], 104% in experiment [9] and 139% in experiment [10].
Regarding `COC(=O)CC[C@H](Cc1ccccc1)NC(=O)c1csc([C@@H](C[C@H](C(C)C)N(C)C(=O)[C@@H](NC(=O)[C@H]2CCCCN2C)C(C)C)OC(C)=O)n1`, the growth was 51% in experiment [1]; 83% in experiment [2]; 51% in experiment [3]; 52.7% in experiment [4]; 21.7% in [5]; -1.54% (active) in experiment [6]. Further, the growth in experiment [7] was 9.28% (active); in experiment [8], 40.4%; in [9], 34.8%; in experiment [10], -49.7% (active).
Consider `CCC[CH2][Sn]([CH2]CCC)([CH2]CCC)[O]c1ccc(Cl)cc1Cl`, for which the growth is -87.2% (active) in experiment [1]; -86.5% (active) in experiment [2]; -80.1% (active) in experiment [3]; -91.7% (active) in [4]; -84.8% (active) in experiment [5]; -84.9% (active) in [6]. Further, the growth in [7] is -90.1% (active); in experiment [8], -82% (active); in experiment [9], -93.8% (active); in experiment [10], -75.2% (active).
As to `Cc1cc(-c2nc3cc(F)ccc3[se]2)cc(F)c1N`, the growth is 59.5% in experiment [1]; 34.9% in experiment [2]; 83.8% in [3]; 71.2% in experiment [4]; 23.1% in experiment [5]; 79.2% in experiment [6]. The growth in experiment [7] was 83.1%; in [8], 66.9%; in experiment [9] it was 103%; in [10] it was 52.4%.
Take `COC(=O)[C@@H](C)C[C@H](Cc1ccccc1)NC(=O)c1nc([C@@H](C[C@H](C(C)C)N(C)C(=O)[C@@H](NC(=O)[C@H]2CCCN2C)C(C)C)OC(C)=O)sc1C`: the growth was 31.8% in experiment [1]; 43.4% in experiment [2]; 35.2% in experiment [3]; 21.1% in experiment [4]; 7.21% (active) in [5]; 8.77% (active) in experiment [6]. For the same compound, the growth in [7] is -23.7% (active); in experiment [8], 16.1%; in experiment [9], 14.3%; in experiment [10] it was -74.2% (active).
With `O=C1NC(=O)C(=Cc2ccc(OCCCCC3CCCCC3)c(Cl)c2)C(=O)N1`, the growth in [1] is 96.7%; in experiment [2], 102%; in experiment [3], 105%; in experiment [4], 89.7%; in experiment [5], 93.8%; in [6], 87.4%. In addition, the growth is 81.1% in experiment [7], 92.6% in experiment [8], 88.2% in [9] and 112% in [10].
For `OCc1ccc2c(c1)OCO2`, the growth in experiment [1] is 95.8%; in [2], 94.6%; in [3], 104%; in [4], 93.5%; in [5], 103%; in experiment [6] it was 97.3%. Further, the growth was 90.8% in experiment [7], 92.5% in experiment [8], 104% in experiment [9] and 108% in experiment [10].

These data come from PubChem BioAssay (NCI).
